Screening results as filed in PubChem BioAssay.
The sample as a whole holds a higher share of hits than the screen did.
FECH block: blocks human mitochondrial ferrochelatase activity; AID 1671448; 20,000 tested, 3.3% active; calls only at 10 µM (by protocol); purified FECH, Ni-mesoporphyrin absorbance 550 nm;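 active means enzyme reaction rate more than 3 SD below the solvent-only control wells on the same plate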;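 further: lower slope than DMSO wells means FECH inhibition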
Target sequence (P22830 whole entry, looked up): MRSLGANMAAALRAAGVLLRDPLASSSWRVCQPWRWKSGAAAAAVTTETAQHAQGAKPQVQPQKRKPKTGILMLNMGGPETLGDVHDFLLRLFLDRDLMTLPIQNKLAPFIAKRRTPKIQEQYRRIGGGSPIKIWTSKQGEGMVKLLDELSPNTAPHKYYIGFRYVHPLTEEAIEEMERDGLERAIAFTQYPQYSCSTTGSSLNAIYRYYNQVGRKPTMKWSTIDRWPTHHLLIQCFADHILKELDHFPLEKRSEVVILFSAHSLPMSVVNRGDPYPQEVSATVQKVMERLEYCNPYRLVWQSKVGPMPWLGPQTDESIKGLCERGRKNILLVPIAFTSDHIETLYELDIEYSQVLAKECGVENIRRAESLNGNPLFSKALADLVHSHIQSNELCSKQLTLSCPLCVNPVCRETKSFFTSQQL
* marks the source's active call; other numbers are inactive results; i = inactive; + = active, no number.

SMILES	FECH block
CCN1C(SCC(=O)Nc2cccc(C)c2C)=NS(=O)(=O)c2ccccc21	+
CN1CCCn2nc(C(=O)NCc3ccc4nonc4c3)cc2C1	i
Cc1cnccc1NCCNC(=O)Cc1ccccn1	i
COc1ccc(O)cc1CN1CCCC(CNC(=O)C=C(C)C)C1 (stereo not drawn)	i
Cc1ccccc1NCc1cc(=O)n2[nH]c(NCc3ccccc3)nc2n1	+
CC(C)(C)CNC(=O)c1[nH]cnc1C(=O)NC1CCCC1	i
COCc1nc2cccnc2n1C1CCN(S(=O)(=O)c2ccc(NC(C)=O)cc2)CC1	+
Cc1ccccc1Nc1nc(NCC(C)O)nc2c1cnn2-c1ccccc1 (stereo not drawn)	i
CC(=O)Nc1ccc(-c2nccn2CCCN(C)C)cc1	i
CCOC(=O)CCc1c(C)nc2nc(CNc3cc(Cl)ccc3OC)[nH]n2c1=O	i
O=C(NCCc1c[nH]c2ccccc12)c1nc[nH]c1C(=O)NCc1ccccn1	i
Cc1cc(C(=O)N2CCCC(Cn3cc(C4CCCC4)nn3)C2)nc(C)n1 (stereo not drawn)	i
CCc1nc2nc(C)c(NC(=O)Nc3ccc(F)c(Cl)c3)c(=O)n2[nH]1	i
O=C(CN1c2ccc(Br)cc2-c2ccccc2S1(=O)=O)Nc1cccnc1	+
CCc1ccc2c(c1)-c1ccccc1S(=O)(=O)N2CC(=O)NCCSC1CCCCC1	i
CC(C)CNC(=O)C(=O)NCc1n[nH]c(=O)c2ccccc12	i
O=C(CCN1CCC(OCc2cccnc2)CC1)NC1CCCCCC1	+
Cc1ccc2cc(C3(O)CCN(C)CC3)ccc2n1	i
O=c1cc(CNc2ccccc2F)nc2nc(NCc3ccccc3)[nH]n12	i
Cc1ccc(C2=CC(c3ccc(C)cc3)n3nc(NS(=O)(=O)c4ccc(C)cc4)nc3N2)cc1 (stereo not drawn)	+
CCNc1ccnc(N2CCC(C(O)c3ccccn3)CC2)n1 (stereo not drawn)	i
COc1cc(OC)cc(C(=O)Nc2ccccc2Sc2c(C)c(C)nc3nc(-c4ccccc4)nn23)c1	i
Cc1cc(C)c(CN2CCN(Cc3ccccc3C)S2(=O)=O)c(C)c1	i
COc1ccc(NC(=O)CN2CCN(Cc3cccc(C)c3)S2(=O)=O)cc1Cl	+
CCOCC(=O)N1CCc2c(nc(N(C)C)nc2N(C)C)C1	i
SMILES	FECH block
COc1ccnc(N2CCN(Cc3ccc(S(C)(=O)=O)cc3)CC2)n1	i
O=C1C[C@H]2CC[C@@H](CN1)N2c1ccc(C(F)(F)F)cn1	i
Cc1ccccc1CNC(=O)c1nc(N2CCCC2)c2oc3ccccc3c2n1	i
CCCc1ccc(S(=O)(=O)NCc2nc3cccnc3n2Cc2ccccc2)cc1	+
O=C(c1csc2nc(-c3ccccc3)cn12)N1CCCC(c2cc(=O)[nH]cn2)C1 (stereo not drawn)	i
c1cncc(-c2nc(CCNCc3nc(-c4ccco4)no3)cs2)c1	+
C=CCN1CCC(CNC(=O)CC23CC4CC(CC(C4)C2)C3)C1 (stereo not drawn)	i
CC(C)(C)c1ccc(-c2nc3nc(CNc4ccc(Br)cc4)cc(=O)n3[nH]2)cc1	i
Cc1ccc(S(=O)(=O)N2CCCc3cc(C(=O)Nc4ccc(S(N)(=O)=O)cc4)ccc32)cc1	i
Cc1cccc(N(Cc2nc3nc(C)cc(C)n3n2)C(=O)Cc2ccccc2)c1	i
CCCCc1nncn1-c1cc(C)ccc1OC	i
CC(C)CC(=O)Nc1cccc(OCc2cc(=O)n3cc(Cl)ccc3n2)c1	i
CCCc1nc2nc[nH]n2c(=O)c1NC(=O)Nc1ccc(OCC)cc1	i
COCc1nc2cccnc2n1C1CCN(S(=O)(=O)c2ccc(Br)cc2)CC1	i
CCOc1ccc(NC(=O)Nc2ccc(Sc3c(CC)c(C)nc4ncnn34)cc2)cc1	i
COc1ccc(CNC(=O)CN2CCCN(Cc3cccc(Cl)c3)S2(=O)=O)cc1	i
COc1cccc(C2CCN(c3cc(C4CCNCC4)ncn3)C2)c1OC (stereo not drawn)	i
CCCN(CCC)CCNC(=O)c1cccn1-c1nnc(N2CCCCC2)s1	i
CCc1[nH]c2c(CNC(=O)c3cc(C4CC4)no3)cc(C)cc2c1C	i
Cc1ccc(NC(=O)NCCn2c(-c3ccncc3)nc3cccnc32)cc1Cl	+
CCc1ccccc1NC(=O)NCCn1c(-c2ccncc2)nc2cccnc21	i
O=C(NC1CCS(=O)(=O)C1)c1ccc(CN2C(=O)CCn3nc(-c4cccc(Cl)c4)cc32)cc1 (stereo not drawn)	i
CCc1ccc(NCc2cc(=O)n3[nH]c(NCc4ccc(OC)cc4)nc3n2)cc1	i
CC(=O)Nc1nc2n(n1)C(c1c(F)cccc1Cl)C=C(c1ccc(Cl)cc1)N2 (stereo not drawn)	i
O=S(=O)(NCCn1c(-c2ccccc2)nc2cccnc21)c1cccc(Cl)c1	i
Cc1n[nH]c(C)c1CCc1n[nH]c(=O)n1Cc1cccs1	i
Cc1ccc(C2=CC(c3c(F)cccc3Cl)n3nc(NC(=O)c4cccc(Cl)c4)nc3N2)cc1 (stereo not drawn)	i
CCOC(=O)c1ccccc1NC(=O)CN1CCN(Cc2ccc(F)cc2Cl)S1(=O)=O	+
